# High-throughput results (PubChem)
# FUS suppressor – FUS proteinopathy suppression in yeast; S. cerevisiae FUS-expressing, growth rescue, OD600, 24 h; Potency, µM (titrated, usually from 76.6 µM), hits mostly activators; hit rate 0.24% among 390,000; AID 1347120;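 note: plate controls were DMSO vehicle for no effect and reference control for full effect; nearly all actives have a fitted effect of over 55% in size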
#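 Yeast FUS proteinopathy model; galactose-induced FUS (2%), starting OD 0.005. Cpds in dilution series, 24hr, 30C, 99% humidity. Abs 600 nm growth. Pos ctrl CP55940 (top 92uM final); neg ctrl DMSO.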
# aSyn rescue – rescues yeast growth from alpha-synuclein toxicity; Yeast expressing alpha-synuclein, growth rescue, BacTiter-Glo, 24 h; Potency, µM (highest dose often 46.1 µM), for the others: at the top dose growth rescue (activation), actives largely listed as activators; hit rate 0.14% among 370,000; note: % of control where 0% means no effect; nearly all actives have a fitted effect of over 65% in size
#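 Galactose-induced alpha-syn yeast (OD600=0.02, raffinose-pregrown) + pinned cpd, 24 hr, 30 deg C; growth by BacTiter-Glo luminescence. Growth restoration scores as activation.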
# Abeta yeast res – compounds reversing amyloid beta toxicity in yeast | yeast expressing A-beta42, growth rescue, OD600, 48 h; response scale: 0% DMSO, 100% iron-clioquinol control | Potency, µM (doses to about 46.1 µM), usual class: activators | hit rate 0.063% among 410,000 | AID 1347071; note: nearly all actives have a fitted effect of over 55% in size
#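 Growth rescue measured by 600 nm absorbance after 48 h yeast culture at 30 C with compound. Values normalized between DMSO and an equimolar ferric chloride plus clioquinol control.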
# TDP43 rescue – TDP-43 toxicity inhibition in yeast; hit rate 1.8% among 410,000; TDP-43 expressing yeast growth rescue, BacTiter-Glo, 24 h; AID 652104; Potency, µM (series often up to 46.1 µM), inactives show top-dose growth rescue (activation), actives largely listed as activators; note: % of control where 0% means no effect; nearly all actives have a fitted effect of over 50% in size
#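 Galactose-induced TDP-43 yeast, OD600=0.02, compound pinned; 24 hr, 30 deg C; BacTiter-Glo luminescence for growth. Inhibitors of TDP-43 toxicity read as activators.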
# * hit, by the source's call; i = inactive; ? = inconclusive; · = not tested or not shown. An excerpt weighted towards active compounds, which were near 2.1% of everything screened. Calls come from the whole dose curve; as a rule, active = well fitted curve in the direction sought with a large enough effect; inconclusive = small, poorly fitted or top-dose-only effect, or another doubt; inactive = no such curve, though single readings can be large; an effect the other way counts as inactive or inconclusive. Potency is the fitted concentration of half-maximal effect.
SMILES,FUS suppressor,aSyn rescue,Abeta yeast res,TDP43 rescue
O=C(Nc1ccc(Cl)cc1)Nc1nccs1,i,-3%,i,20µM*
COc1ccc(Cn2c(O)c(/C=N/NC(=O)c3ccccc3)c(=O)[nH]c2=O)cc1,i,-13%,i,17%
C/C1=C\[C@@H](C)C/C=C/[C@H]2[C@@H]3O[C@]3(C)[C@@H](C)[C@H]3[C@H](Cc4c[nH]c5ccccc45)NC(=O)[C@]32C(=O)/C=C/C(=O)[C@@H]1O,?,22%,i,11µM*
O=C(O)COc1ccccc1,i,-11%,i,4%
Brc1c(Br)c(Br)c2n[nH]nc2c1Br,·,-46%,·,·
S=C(NCCc1ccccc1)N1Cc2ccc(Br)cc2-n2nncc2C1,i,?,?,25µM*
O=S(=O)(c1cccc2ccccc12)N1Cc2ccccc2-n2nncc2C1,i,0%,i,20µM*
O=S(=O)(c1ccc(Cl)cc1)N1Cc2cc(Br)ccc2-n2nncc2C1,i,4%,i,20µM*
Cc1csc2nc(COC(=O)c3ccccc3NC(=O)c3ccc(F)cc3)cc(=O)n12,i,·,i,?
CCOc1ccc(N2CC(c3nc4ccccc4n3CCC3CCCCC3)CC2=O)cc1 (stereo not drawn),i,·,i,25µM*
CC1=CC2/C=C(\C)CCC(O)C(O)/C=C/C(=O)C23C(=O)NC(CC(C)C)C3C1C (stereo not drawn),i,3%,i,-4%
Cn1ncc2c(NCc3ccc(Cl)cc3)ncnc21,i,·,i,?
O=C(NC1CCCCC1)N1Cc2cc(-c3ccccc3)ccc2-n2nncc2C1,i,10%,i,20µM*
Cc1ccc(S(=O)(=O)Nc2ccc3ncccc3c2[N+](=O)[O-])cc1,·,-33%,i,3.5µM*
Cc1cc(N(C)C)ccc1N=Nc1ccc(N)cc1,i,-16%,i,13µM*
COc1ccc(S(=O)(=O)N2Cc3ccccc3-n3nncc3C2)cc1,i,3%,i,18%
Cc1cccc(Cn2cc(C=O)c3ccccc32)c1,i,7%,i,14µM*
CCCCC[C@@H]1CCCCC[C@@H](O)C[C@@H](O)[C@H](O)/C=C/C(=O)O1,i,9%,i,0%
ClCCN(CCCl)c1ccc(/C=C/c2ccnc3ccccc23)cc1,·,-41%,·,·
Cc1ccccc1C(=O)NNC(=S)NC(=O)COc1ccccc1,i,3.2µM*,i,3%
COc1ccc(-c2coc3c(C(=O)Nc4cc(OC)c(OC)c(OC)c4)cccc23)c(C)c1,i,-5%,i,?
Cc1sc2ncnc(N3CCC(C(=O)Nc4ccc(C#N)c(Cl)c4)CC3)c2c1C,i,-1%,i,24%
COC(=O)[C@@H]1N=C(c2ccc(OC)cc2)O[C@]12C(=O)N(Cc1ccc(OC)cc1)c1ccccc12,14µM*,2%,i,-18%
COc1ccccc1N1CCN(C(=O)c2cc3c(-c4ccccc4F)nn(C)c3s2)CC1,18µM*,·,i,16µM*
COc1cccc(CNC(=O)c2cc3c(-c4ccccc4F)nn(C)c3s2)c1,?,·,i,?
SMILES,FUS suppressor,aSyn rescue,Abeta yeast res,TDP43 rescue
O=C(Nc1nccs1)C(Cl)(Cl)Cl,i,-9%,i,8%
c1ccc(-c2ccc(C(c3ccccc3)n3ccnc3)cc2)cc1 (stereo not drawn),i,?,i,6.3µM*
COc1ccc(-c2ccc3c(c2)CN(C(=S)NCCc2ccccc2)Cc2cnnn2-3)cc1,i,4µM*,i,?
CCOC(=O)[C@]12Cc3c(cc(OC)c(OC)c3OC)[C@H]1N(C)C(=O)c1cc(OC)ccc12,i,0%,i,18µM*
Cc1ccc(NC(=O)C2CCN(C(=O)c3cnn(-c4ccccc4)c3-n3cccc3)CC2)cc1Cl,i,·,i,35µM*
O=c1[nH]/c(=C\c2ccc(N(CCCl)CCCl)cc2)c(=O)[nH]/c1=C\c1ccc(N(CCCl)CCCl)cc1,·,-1%,·,·
COc1cc2nc(N3CCCN(C)CC3)nc(N(C)C3CCN(C)CC3)c2cc1OC,·,0%,·,·
Cc1ccccc1-c1ccc2n1Cc1cnnn1-c1ccccc1-2,i,5%,i,13µM*
COc1c(C)cc(Br)cc1C(=O)Nc1ccc(-c2nc3ncccc3o2)cc1,i,·,i,?
C[C@@H]1CN([C@@H](C)CO)C(=O)CCCn2nncc2CO[C@H]1CN(C)C(=O)Nc1ccc(N2CCCCC2)cc1,i,?,i,12%
O=P(Nc1cccc(F)c1)(Oc1ccccc1F)Oc1ccccc1F,i,18µM*,?,28%
CCOC(=O)c1c(NC(NC(=O)CF)C(Cl)(Cl)Cl)sc2c1CCCC2 (stereo not drawn),i,10%,i,22µM*
COc1ccc(NC(=S)N2Cc3ccccc3-n3nncc3C2)c(OC)c1,i,0%,i,?
Cc1cccc(NC(=O)COC(=O)c2cc(C)n(C3CC3)c2C)c1,i,17%,i,35µM*
COC1C(C)OC(OC2CC(C)(O)Cc3cc4c(c(O)c32)C(=O)c2c(O)cc3c(c2C4=O)OC2OC3(C)C(O)C(N(C)C)C2O)C(OC)C1(C)OC (stereo not drawn),·,?,i,22µM*
S=C(NCCc1ccccc1)N1Cc2cc(Br)ccc2-n2nncc2C1,i,?,?,22µM*
CCOC(=O)[C@]12Cc3ccccc3[C@H]1N(C)C(=O)c1cc(OC)ccc12,i,4%,i,35µM*
CCOc1ccc(-c2nc(CSCC(=O)NCCc3ccc(OCC)c(OCC)c3)c(C)o2)cc1,i,·,i,?
C=C(C=O)CC1CC(O)[C@]2(C)OC3CC4OC5C[C@]6(C)O[C@]7(C)CCC8OC9C[C@]%10(C)OC%11C(C)=CC(=O)OC%11CC%10OC9C[C@@H](C)C8OC7CC6O[C@]5(C)CC5OC5C4OC3CC2O1 (stereo partly drawn),i,5%,i,3.2µM*
S=P(c1ccccc1)(c1ccccc1)c1cnc2ccccn12,22µM*,·,·,·
CC1CCC(C)(NS(=O)(=O)OCC(Cl)(Cl)Cl)CC1 (stereo not drawn),i,4%,i,18µM*
CC1=CC2OC3CC4OC(=O)C=CC=CC(=O)OCCC(C)C(O)C(=O)OCC2(CC1O)C4(C)C31CO1 (stereo not drawn),·,?,i,13µM*
CCc1ccc(NC(=O)c2ccc(F)c(S(=O)(=O)N3CCC4(CC3)OCCO4)c2)cc1,i,·,i,?
CCCc1cc(N2CCN(c3ccc(OC)cc3)CC2)n2cnnc2n1,i,·,i,?
Cc1cc([C@@H]2CCCN2C)on1,·,2%,·,·
Cc1ccccc1-n1nc(C)c2c1NC(=O)CSC2c1ccccc1C(F)(F)F (stereo not drawn),i,·,i,35µM*
COC(=O)C1=C(c2ccc(-c3ccccc3)c(F)c2)C[C@@H]2CC[C@H]1N2C(=O)NCCCOC(C)C,?,11%,i,23%
